# HP1b binding inh: blocks HP1-beta chromodomain binding to methylated histone tails; Potency, µM (doses to about 114 µM), without a hit: at the highest dose activity change, negative = inhibition, most hits filed as inhibitors; P83916; AlphaScreen HP1-beta / biotin-H3K9me3 peptide binding; 0.56% of 390,000 active; AID 540317; further: potency means the concentration at half of the fitted maximal effect; nearly all actives have a fitted effect of over 70% in size
#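 HP1-beta protein (50 nM final) preincubated 30 min at room temperature with biotinylated H3(1-18)K9me3 peptide (50 nM) in PBS pH 7.4, 0.01% Tween-20, then compound added for 30 min. AlphaScreen streptavidin donor/nickel chelate acceptor beads (10 ug/mL final), 30 min dark, luminescence read.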
# G9a inh: G9a (human) methyltransferase inhibition; G9a H3K9 monomethylation, AlphaScreen, 2 h; Potency, µM (series often up to 102 µM), for inactives: at the highest dose activity, negative = inhibition, hits mostly inhibitors; 8.8% of 350,000 active; AID 504332; further: potency means the concentration at half of the fitted maximal effect; on the % scale 0 is the no-effect control and ±100 the full control effect; nearly all actives have a fitted effect of over 75% in size
#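 AlphaScreen read-out: biotin-H3K9 peptide (500 nM) methylation by 20 nM enzyme with 20 uM SAM, 2 h at room temperature after 15 min compound preincubation; anti-monomethyl H3K9 antibody plus donor/acceptor beads, 10 min dark.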
# BAZ2B inh: inhibitors of human BAZ2B bromodomain; Q9UIF8; AlphaScreen BAZ2B-H3K14Ac peptide displacement; Potency, µM (top dose mostly 114 µM), for inactives: at the highest dose activity change, negative = inhibition, usual class: inhibitors; 4.4% of 360,000 active; AID 504333; further: potency means the concentration at half of the fitted maximal effect; on the % scale 0 is the no-effect control and ±100 the full control effect; nearly all actives have a fitted effect of over 60% in size
#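 AlphaScreen displacement: compounds (up to 110uM) incubated 30 min at room temperature with a preformed 50 nM BAZ2B/50 nM biotinylated H3K14Ac peptide complex in PBS pH 7.4 with Tween-20. Donor and acceptor beads at 10 ug/mL final added, 20 min light-protected before reading.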
# JMJD2A Tudor: blocks the human JMJD2A Tudor domain. AlphaScreen JMJD2A-Tudor / H3K4me3 peptide binding. Potency, µM (highest dose often 114 µM), without a hit: at the highest dose activity change, negative = inhibition, actives largely listed as inhibitors. 4.4% of 390,000 active. AID 504339; further: potency means the concentration at half of the fitted maximal effect; on the % scale 0 is the no-effect control and ±100 the full control effect; nearly all actives have a fitted effect of over 50% in size
# PI5P4K alpha inh: blocks human PI5P4K alpha kinase activity | P48426 | PI5P4Kalpha enzyme, ADP-Glo luminescence, 60 min; stronger effect = lower value | max response, % | 1.2% of 330,000 active; active means max response of -50% or lower; inconclusive means between -30% and -50%; inactive means -30% or higher; further: value at the top dose of about 77 µM; on the % scale 0 is the no-effect control and ±100 the full control effect
#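 Luminescence from ADP-Glo served as readout of PI5P4Kalpha activity in a qHTS format. Reaction: enzyme, substrate, compound, ATP at 5 microM final, 60 min at RT.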
# PLK1 PBD inh: PLK1 (human) polo-box domain binding inhibition; 2.8% of 360,000 active; Plk1 PBD binding of FITC phosphopeptide, fluorescence polarization; Potency, µM, without a hit: max response, negative = inhibition, usual class: inhibitors; P53350; further: potency means the concentration at half of the fitted maximal effect; series mostly up to about 57 µM; on the % scale 0 is the no-effect control and ±100 the full control effect; nearly all actives have a fitted effect of over 65% in size
# * = called active by the depositor; ? = inconclusive; nt = not tested or not shown; ! = a repeat was not active; [ ] = another dose, or the depositor's remark. A selection: hits, their analogues and other compounds. The true share with any hit is near 12%. Unless noted, the call rests on the fitted dose curve; in most records, active means well fitted curve in the direction sought with a large enough effect; inconclusive means small, poorly fitted or top-dose-only effect, or another doubt; inactive means no such curve, though single readings can be large; an effect the other way counts as inactive or inconclusive.
SMILES,HP1b binding inh,G9a inh,BAZ2B inh,JMJD2A Tudor,PI5P4K alpha inh,PLK1 PBD inh
O=C(C[n+]1cccc2ccccc21)c1ccc([N+](=O)[O-])cc1,-16.6%,?,-31.5%,28.2µM*,-65.5*,?
CC(=O)c1cc2ccc(O)cc2oc1=O,49.1%,-2.3%,-1.1%,-9.1%,?,-12.1%
O=C1ON=C(c2cccc([N+](=O)[O-])c2)/C1=C/c1ccc(O)cc1,-13.6%,22.4µM*,?,-3.0%[11.4 µM],?,1.5µM*
COc1ccc(S(=O)(=O)NCCN2CCOCC2)cc1Br,24.1%,nt,-7.3%,-2.4%,-3.5,-16.1%
Cc1ccc(C(=O)NN2C(=O)/C(=C/c3cccn3C)SC2=S)cc1,?,?,22.4µM*,?,-6.0,14.4%
O=C(CN1CCN(c2ccc(O)cc2)CC1)NC(c1ccccc1)c1ccccc1,?,7.94µM*,?,50.1µM*,?,-19.1%
CCNC(=S)N/N=C(\C)c1ccc2ccccc2c1OC(F)F,?,44.7µM*,?,?,-0.9,-13.1%
CO[C@H]1[C@@H](OC(N)=O)[C@H](O)[C@@H](Oc2ccc3c(O)c(NC(=O)c4ccc(O)c(CC=C(C)C)c4)c(=O)oc3c2C)OC1(C)C,nt,34.8%[21.5 µM],nt,nt,nt,nt
O=C(O)c1n[nH]c2c1CCCCC2,3.4%,10µM*,50.1µM*,?,nt,2.9%
CCn1c(=O)cc(OCC(=O)N2CCCC2)c2ccccc21,11.8%,?,9.0%,?,-2.5,26.7µM*
COc1ccc(Nc2nnc(SCC3CCCCO3)s2)cc1 (stereo not drawn),17.2%,?,-21.6%,-18.1%,-4.5,-5.0%
Cc1noc(C)c1C(=O)Nc1ccc(Cl)cc1C(F)(F)F,26.9%,1.6%,7.9%,-13.7%,nt,-3.4%
O=c1cc(CO)oc(C(Nc2ccccn2)c2ccccc2Cl)c1O (stereo not drawn),?,1.12µM*,?,28.2µM*,1.3,?
CNC[C@H](O)c1ccc(O)c(O)c1,14.3%,7.94µM*!,50.1µM*,-28.1%,-1.2,-3.8%
COc1cccc(OCc2nnc(SCc3cc(=O)[nH]c4ccccc34)o2)c1,?,-42.2%,-25.7%,-8.3%[11.4 µM],-13.7,23.8µM*
COc1ccccc1C(=O)Nc1c(C(=O)N(C)c2ccccc2)sc2nc(C)cc(C)c12,30.4%,0.6%[59 µM],-17.6%,2.2%,nt,nt
COc1cccc(-c2nc(NC(C)C)c3ccccc3n2)c1O,-22.5%,?,?,50.1µM*,nt,-9.7%
O=C(CSc1nc2ccccc2n1Cc1ccccc1Cl)N/N=C/c1ccccc1C(=O)O,15.1%,9.2%,0.1%,-24.6%,-21.1,?
Cc1nc(C)c(CCNC(=O)c2ccccc2)s1,22.3%,9.8%[59 µM],-6.9%,1.4%,-3.0,-26.3%
C=C(C)C(=O)Nc1nnc(-c2cccs2)s1,37.0%,8.7%[59 µM],6.0%,0.7%,8.4,0.7%
CC(C)(C)N=C1NN=C(c2ccc(S(=O)(=O)N3CCCCC3)cc2)CS1,11.9%,35.5µM*,-35.7%,-28.2%,-4.8,-11.7%
COCCCNC(=O)Cn1c(=O)nc(-c2ccccc2)c2ccccc21,40.7%,25.3%[59 µM],-3.4%,-0.7%,nt,nt
O=C(N[C@H]1C/C=C\C[C@@H](CC(=O)N(CCO)Cc2ccccc2)C(=O)NC[C@H](c2ccccc2)OC1=O)OCC1c2ccccc2-c2ccccc21,22.9%,nt,nt,-25.9%,-18.7,-8.1%
[O-][n+]1ccccc1SSc1cccc[n+]1[O-],nt,1.26µM*,nt,nt,nt,nt
Cc1ccc(C2CCN(C(=O)Nc3ccc(Cl)c(Cl)c3)C2)cc1 (stereo not drawn),46.5%,17.8%[59 µM],11.4%,2.9%,nt,nt
O=C(COC(=O)c1c2c(nc3ccccc13)/C(=C\c1ccco1)CC2)NC1CCCC1,?,nt,nt,?,-55.3*,9.47µM*

# Assay outcomes from PubChem.
